# Test results from PubChem BioAssay (Tox21).
# Where “and” joins values, the source holds several entries; their conditions need not be identical. Equal values may be shown once. Inconclusive results are not listed. Calls of active or inactive are those of the source. Unless noted, calls come from the whole dose curve; as a rule, active = well fitted curve in the direction sought with a large enough effect in the repeat runs; inconclusive = weak or mixed curves; inactive = no such curve, though single readings can be large; an effect the other way counts as inactive or inconclusive.
# Target: Androgen receptor (Homo sapiens) (UniProt P10275)
# Experiment: qHTS assay to identify small molecule antagonists of the androgen receptor (AR) signaling pathway using the MDA cell line in the presence of 0.5 nM R1881 (AID 1259243); note: nearly all actives have a fitted effect of over 50% in size; note: potency is the fitted concentration of half-maximal effect
# Conditions: MDA-kb2 MMTV-luciferase, R1881 0.5 nM, 16 h; series mostly up to 92.4 µM; activity, negative = inhibition: at the top concentration
# Procedure, shortened: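 Luminescence from an AR/GR-responsive MMTV-luciferase construct in MDA-kb2 breast carcinoma cells, read 30 min after ONE-Glo, following 16 hr co-treatment with compounds and 0.5 nM R1881.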
# % is set by controls: 0 for no effect and ±100 for the full control effect.
# Sequence of Androgen receptor (Homo sapiens) (P10275 whole entry, looked up): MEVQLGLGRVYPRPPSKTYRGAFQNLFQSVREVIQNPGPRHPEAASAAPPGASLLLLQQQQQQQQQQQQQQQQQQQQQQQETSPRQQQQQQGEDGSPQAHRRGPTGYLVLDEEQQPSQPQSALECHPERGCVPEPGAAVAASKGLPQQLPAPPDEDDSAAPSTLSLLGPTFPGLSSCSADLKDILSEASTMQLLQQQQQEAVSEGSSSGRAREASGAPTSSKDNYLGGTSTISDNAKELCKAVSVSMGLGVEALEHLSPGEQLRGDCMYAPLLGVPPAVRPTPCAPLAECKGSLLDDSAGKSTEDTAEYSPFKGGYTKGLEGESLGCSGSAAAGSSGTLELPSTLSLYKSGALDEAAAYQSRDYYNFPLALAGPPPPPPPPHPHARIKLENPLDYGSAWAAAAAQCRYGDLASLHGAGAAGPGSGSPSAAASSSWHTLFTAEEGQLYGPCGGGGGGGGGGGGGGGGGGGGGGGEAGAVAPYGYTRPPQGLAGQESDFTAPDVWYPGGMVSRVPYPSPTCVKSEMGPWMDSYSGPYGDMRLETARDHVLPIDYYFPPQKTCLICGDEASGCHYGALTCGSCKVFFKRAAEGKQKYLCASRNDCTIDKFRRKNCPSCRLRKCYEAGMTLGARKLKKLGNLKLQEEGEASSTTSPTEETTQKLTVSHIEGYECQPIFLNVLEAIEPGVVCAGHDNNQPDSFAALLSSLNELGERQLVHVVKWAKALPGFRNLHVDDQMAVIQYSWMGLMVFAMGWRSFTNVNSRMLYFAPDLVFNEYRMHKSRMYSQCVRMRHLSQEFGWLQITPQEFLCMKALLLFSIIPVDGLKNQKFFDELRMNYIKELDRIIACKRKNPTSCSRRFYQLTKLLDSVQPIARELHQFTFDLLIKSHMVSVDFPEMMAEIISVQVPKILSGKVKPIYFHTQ
SMILES,"activity, negative = inhibition",Potency
Cc1c(N)cccc1C(F)(F)F,4.66% [at 42.5 µM] (inactive),
Cc1cc(=O)oc2cc(O)cc(O)c12,-22.9% (inactive),
CC(C)=CCC1=C(O)c2ccccc2C(=O)C1=O,32% (inactive),
CC(C)=CCNc1ncnc2c1ncn2[C@@H]1O[C@H](CO)[C@@H](O)[C@H]1O,50.3% [at 42.5 µM] (inactive),
CCN(CC)c1ccc2c(-c3ccc(S(=O)(=O)O)cc3S(=O)(=O)[O-])c3ccc(=[N+](CC)CC)cc-3oc2c1,,22.4 µM (active)

# Target: Estrogen receptor (Homo sapiens) (UniProt P03372)
# Experiment: qHTS assay to identify small molecule antagonists of the estrogen receptor alpha (ER-alpha) signaling pathway using the BG1 cell line in the presence of 0.1 nM 17-beta-estradiol (AID 1259244); note: nearly all actives have a fitted effect of over 50% in size; note: potency is the fitted concentration of half-maximal effect
# Conditions: VM7Luc4E2 (BG1) ERE-luciferase, antagonist mode, 0.1 nM E2, 22 h; series mostly up to 92.4 µM; activity change, negative = inhibition: at the top concentration
# Procedure, shortened: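 Luciferase signal from VM7Luc4E2 ERE-reporter cells, co-dosed with test compound and 0.1 nM final 17beta-estradiol for 22 h, read with ONE-Glo.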
# Sequence of Estrogen receptor (Homo sapiens) (P03372 whole entry, looked up): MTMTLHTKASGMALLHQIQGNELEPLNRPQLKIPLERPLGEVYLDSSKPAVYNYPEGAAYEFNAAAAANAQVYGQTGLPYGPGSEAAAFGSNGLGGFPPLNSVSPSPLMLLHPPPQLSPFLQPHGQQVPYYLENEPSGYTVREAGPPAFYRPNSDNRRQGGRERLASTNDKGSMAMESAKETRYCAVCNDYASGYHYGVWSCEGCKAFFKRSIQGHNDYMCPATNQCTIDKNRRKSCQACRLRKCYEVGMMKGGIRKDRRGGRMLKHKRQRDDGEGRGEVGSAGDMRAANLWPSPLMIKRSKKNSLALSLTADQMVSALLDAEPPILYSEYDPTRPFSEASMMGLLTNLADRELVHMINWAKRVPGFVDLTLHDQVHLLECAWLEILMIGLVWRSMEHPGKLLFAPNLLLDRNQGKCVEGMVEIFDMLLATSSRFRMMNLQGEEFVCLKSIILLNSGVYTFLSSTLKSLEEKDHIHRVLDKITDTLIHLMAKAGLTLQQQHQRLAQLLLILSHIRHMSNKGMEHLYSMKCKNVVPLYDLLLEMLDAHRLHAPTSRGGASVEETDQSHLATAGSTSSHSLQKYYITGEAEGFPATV
SMILES,"activity change, negative = inhibition",Potency
Nc1nc2c(ncn2COCCO)c(=O)[nH]1,-0.831% [at 42.5 µM] (inactive),
CC(C)NC[C@@H](O)COc1ccc(CC(N)=O)cc1,-1.63% [at 42.5 µM] (inactive),
COC(C)=O,0% (inactive),
CCc1cccc(CC)c1NC(=O)CN(CC(=O)O)CC(=O)O,-6.49% [at 42.5 µM] (inactive),
CC(=O)Oc1cc2c(s1)CCN(C(C(=O)C1CC1)c1ccccc1F)C2 (stereo unspecified),-3.6% [at 42.5 µM] (inactive),
CCCCCCCCCCCCCCCC[N+](C)(C)CC,,27.4 µM (active) and 26.6 µM (active)
Cc1c(C)c2c(c(C)c1OC(=O)c1cccnc1)CC[C@@](C)(CCC[C@H](C)CCC[C@H](C)CCCC(C)C)O2,1.47% [at 42.5 µM] (inactive),
O=C(O)c1cc(=O)c2ccccc2o1,-2.66% [at 42.5 µM] (inactive),
CCN(CC)C(=O)c1cc(S(=O)(=O)Cc2ccccc2)c(N2CCC(c3ccccc3)CC2)cc1N(CC)CCN(C)C,-19.5% [at 42.5 µM] (inactive),
CN1CCN2c3ccccc3Cc3ccccc3C2C1 (stereo unspecified),-14% [at 42.5 µM] (inactive),
Cc1c(F)c(N2CCNC(C)C2)cc2c1c(=O)c(C(=O)O)cn2C1CC1 (stereo unspecified),-10.3% [at 42.5 µM] (inactive),
O=C(O)c1cc(-c2ccc(F)cc2F)ccc1O,13% [at 42.5 µM] (inactive),
CC[N+](CC)(CC)CCOc1ccc(/C=C/c2ccccc2)cc1,,13.3 µM (active)
O=c1[nH]c(=O)n([C@H]2C[C@H](O)[C@@H](CO)O2)cc1F,-27.2% [at 42.5 µM] (inactive),
Cc1cccc(C(=O)O)c1O,10.7% [at 42.5 µM] (inactive),
CCCCCCCCCCC[C@@H](C[C@@H]1OC(=O)[C@H]1CCCCCC)OC(=O)[C@H](CC(C)C)NC=O,8.11% [at 42.5 µM] (inactive),
CCCCCCCC/C=C\CCCCCCCCN,-8.33% [at 42.5 µM] (inactive),

SMILES,"activity change, negative = inhibition",Potency
Cc1cc(C(C)(C)C)cc(C)c1CC1=NCCN1,6.89% [at 42.5 µM] (inactive),
C#CC1(O)CC[C@H]2[C@@H]3CCC4=CCCC[C@@H]4[C@H]3CC[C@@]21C (stereo partly specified),,inactive
C=C(CC)C(=O)c1ccc(OCC(=O)O)c(Cl)c1Cl,,inactive
CC(C)Cn1cnc2c(N)nc3ccccc3c21,-22.8% [at 19 µM] (inactive),
C[C@H]1NCc2cc(-c3ccc4c(=O)c(C(=O)O)cn(C5CC5)c4c3OC(F)F)ccc21,-8.57% [at 19 µM] (inactive),
CCOC(=O)NNc1ccc(N(CC)CC(C)O)nn1 (stereo unspecified),0.0607% [at 42.5 µM] (inactive),
O=C(O)[C@H](O)[C@@H](O)[C@H](O[C@@H]1O[C@H](CO)[C@H](O)[C@H](O)[C@H]1O)[C@H](O)CO,5.95% [at 42.5 µM] (inactive),
CCCCCCCCCCCCOCCOCCOCCOCCOCCOCCOCCOCCOCCO,,6.68 µM (active)
CC(CCc1ccccc1)NCC(O)c1ccc(O)c(C(N)=O)c1 (stereo unspecified),-8.74% (inactive),
CCCCC/C=C\C/C=C\CCCCCCCC(=O)O,,inactive
CCCCCCCCCCCCCC[N+](C)(C)C,,2.96 µM (active) and 3.85 µM (active) and 26.6 µM (active)
C#C[C@]1(OC(C)=O)CC[C@H]2[C@@H]3CCC4=C/C(=N/O)CC[C@@H]4[C@H]3CC[C@@]21CC,-22.5% [at 42.5 µM] (inactive),
CCCCCCCCCCCCCC[N+](C)(C)Cc1ccccc1,,27.7 µM (active) and 15.8 mM (active)
CCOC(=O)Cn1cccc1-c1nc(-c2ccc(OC)cc2)c(-c2ccc(OC)cc2)s1,-0.974% [at 42.5 µM] (inactive),
Cc1c(C)c2c(c(C)c1O)CC[C@@](C)(CCC[C@H](C)CCC[C@H](C)CCCC(C)C)O2,9.29% (inactive),
O[C@@H]([C@H](O)[C@H](O)CBr)[C@H](O)CBr,1.4% (inactive),

# Test system: not listed separately
# Experiment: qHTS assay to identify small molecule phospholipidosis (PLD) inducers (AID 1259344; active = well fitted curve in the direction sought with a large enough effect; an effect the other way counts as inactive or inconclusive)
# Conditions: HepG2 phospholipidosis, LipidTOX Red imaging, 24 h; series mostly up to 38.3 µM; PLD induction: at the top concentration
# Procedure, shortened: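 Image-based: LipidTOX Red pit count/intensity per well and per cell; HepG2, 24 h compound at 37 C, PFA fixation, Hoechst counterstain.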
SMILES,PLD induction,Potency
Nc1nc2c(ncn2COCCO)c(=O)[nH]1,-0.849% [at 15.5 µM] (inactive),
CC(C)NC[C@@H](O)COc1ccc(CC(N)=O)cc1,1.3% (inactive),
COC(C)=O,-2.39% (inactive),
CCc1cccc(CC)c1NC(=O)CN(CC(=O)O)CC(=O)O,-0.415% [at 15.5 µM] (inactive),
CC(=O)Oc1cc2c(s1)CCN(C(C(=O)C1CC1)c1ccccc1F)C2 (stereo unspecified),-2.37% (inactive),
CCCCCCCCCCCCCCCC[N+](C)(C)CC,6.71% (inactive),
Cc1c(C)c2c(c(C)c1OC(=O)c1cccnc1)CC[C@@](C)(CCC[C@H](C)CCC[C@H](C)CCCC(C)C)O2,4.41% (inactive),
O=C(O)c1cc(=O)c2ccccc2o1,-0.648% (inactive),
CCN(CC)C(=O)c1cc(S(=O)(=O)Cc2ccccc2)c(N2CCC(c3ccccc3)CC2)cc1N(CC)CCN(C)C,-2.64% (inactive),
CN1CCN2c3ccccc3Cc3ccccc3C2C1 (stereo unspecified),-0.819% (inactive),
Cc1c(F)c(N2CCNC(C)C2)cc2c1c(=O)c(C(=O)O)cn2C1CC1 (stereo unspecified),-0.654% (inactive),
O=C(O)c1cc(-c2ccc(F)cc2F)ccc1O,-0.927% [at 15.5 µM] (inactive),
CC[N+](CC)(CC)CCOc1ccc(/C=C/c2ccccc2)cc1,2.9% (inactive),
O=c1[nH]c(=O)n([C@H]2C[C@H](O)[C@@H](CO)O2)cc1F,3.05% (inactive),
Cc1cccc(C(=O)O)c1O,-0.736% (inactive),
CCCCCCCCCCC[C@@H](C[C@@H]1OC(=O)[C@H]1CCCCCC)OC(=O)[C@H](CC(C)C)NC=O,10.6% (inactive),
CCCCCCCC/C=C\CCCCCCCCN,-0.483% (inactive),

SMILES,PLD induction,Potency
Cc1cc(C(C)(C)C)cc(C)c1CC1=NCCN1,1.49% [at 15.5 µM] (inactive),
C#CC1(O)CC[C@H]2[C@@H]3CCC4=CCCC[C@@H]4[C@H]3CC[C@@]21C (stereo partly specified),0.206% [at 15.5 µM] (inactive),
C=C(CC)C(=O)c1ccc(OCC(=O)O)c(Cl)c1Cl,-2% (inactive),
CC(C)Cn1cnc2c(N)nc3ccccc3c21,0.392% (inactive),
C[C@H]1NCc2cc(-c3ccc4c(=O)c(C(=O)O)cn(C5CC5)c4c3OC(F)F)ccc21,3.53% (inactive),
CCOC(=O)NNc1ccc(N(CC)CC(C)O)nn1 (stereo unspecified),-4.24% [at 7.66 µM] (inactive),
O=C(O)[C@H](O)[C@@H](O)[C@H](O[C@@H]1O[C@H](CO)[C@H](O)[C@H](O)[C@H]1O)[C@H](O)CO,-5.4% [at 15.5 µM] (inactive),
CCCCCCCCCCCCOCCOCCOCCOCCOCCOCCOCCOCCOCCO,4.62% (inactive),
CC(CCc1ccccc1)NCC(O)c1ccc(O)c(C(N)=O)c1 (stereo unspecified),2.73% (inactive),
CCCCC/C=C\C/C=C\CCCCCCCC(=O)O,-2.2% (inactive),
CCCCCCCCCCCCCC[N+](C)(C)C,7.85% (inactive),
C#C[C@]1(OC(C)=O)CC[C@H]2[C@@H]3CCC4=C/C(=N/O)CC[C@@H]4[C@H]3CC[C@@]21CC,7.97% (inactive),
CCCCCCCCCCCCCC[N+](C)(C)Cc1ccccc1,0.301% (inactive),
CCOC(=O)Cn1cccc1-c1nc(-c2ccc(OC)cc2)c(-c2ccc(OC)cc2)s1,10% (inactive),
Cc1c(C)c2c(c(C)c1O)CC[C@@](C)(CCC[C@H](C)CCC[C@H](C)CCCC(C)C)O2,,inactive
O[C@@H]([C@H](O)[C@H](O)CBr)[C@H](O)CBr,-0.78% (inactive),
